Source: PubChem
MEKK3 PB1 HTS: MEKK3-MEK5 PB1 interaction, increase or decrease; bead-based flow cytometry, Alexa488-MEK5 binding to MEKK3; actives lie on both sides; 0 = blocked by unlabeled MEK5, 100 = vehicle; binding response (% of control), % at 10 µM; hit rate 1.4% among 290,000; AID 1529;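 active = binding response more than 3 SD above or below the average of its plate-row segment, actives on both sides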;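 note: Alexa488 bead fluorescence after subtracting the streptavidin-only scavenger bead signal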
Target sequence (Q99759 whole entry, looked up): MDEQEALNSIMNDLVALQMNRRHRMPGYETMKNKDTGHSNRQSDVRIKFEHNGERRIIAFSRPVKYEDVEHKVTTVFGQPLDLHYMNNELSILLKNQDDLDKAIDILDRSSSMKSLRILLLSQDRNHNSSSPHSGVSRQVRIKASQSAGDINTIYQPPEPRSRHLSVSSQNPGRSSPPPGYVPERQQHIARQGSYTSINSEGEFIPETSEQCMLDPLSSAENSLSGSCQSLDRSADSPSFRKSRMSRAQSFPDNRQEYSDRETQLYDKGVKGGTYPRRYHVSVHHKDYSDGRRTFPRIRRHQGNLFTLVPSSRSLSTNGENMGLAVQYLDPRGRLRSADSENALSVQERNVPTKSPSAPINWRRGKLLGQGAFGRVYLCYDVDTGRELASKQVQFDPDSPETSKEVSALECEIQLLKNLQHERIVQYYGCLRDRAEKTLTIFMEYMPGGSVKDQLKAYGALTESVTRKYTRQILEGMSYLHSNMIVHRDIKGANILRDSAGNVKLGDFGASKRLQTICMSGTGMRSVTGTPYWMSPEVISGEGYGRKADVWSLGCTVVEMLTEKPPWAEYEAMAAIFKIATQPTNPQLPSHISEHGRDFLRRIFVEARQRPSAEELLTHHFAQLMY
MEKK2 WT-MEK5: raises or lowers MEK5 binding to wildtype human MEKK2 PB1 domain. Q9Y2U5. bead flow cytometry, Alexa488-MEK5 binding to MEKK2 WT; actives lie on both sides. binding response (% of control), % at 10 µM. hit rate 1.1% among 290,000. AID 1531; in the data active = binding response below about 67% or above about 130%
CHT PAM: allosteric activators of human choline transporter CHT; Q9GZV3; CHT-expressing cells, membrane potential dye, choline EC20; hits give high values; LV-AA mutant CHT in HEK293 cells; B-score at 10 µM; hit rate 0.49% among 310,000; AID 488977;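 active = initial fluorescence not abnormally high and integrated response B-score, plate-corrected, over 3 SD above library mean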
CHT block: inhibitors of human choline transporter CHT; Q9GZV3; CHT-expressing cells, membrane potential dye, choline response; hits give low values; B-score at 10 µM; hit rate 0.86% among 310,000;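 active = B-score over 3 SD under the library average, and starting fluorescence ratio not unusually high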;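 note: choline stimulus applied at its EC90 after an EC20 pre-addition; B-score computed on integrated fluorescence ratio after choline addition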
SUMO Mot1 rescue: SUMOylation pathway inhibition by Mot1-301 growth rescue | AID 2716 | S. cerevisiae Mot1-301 growth rescue, ATP luminescence, 38.5C; percent above DMSO median, 100 means doubled | growth rescue, % at 18.8 µM | hit rate 1% among 320,000;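 active = every valid replicate shows activation above 250% relative to neutral control wells; inactive = the rest, any valid replicate at or below 250%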
MEKK2 mut-MEK5: signal of MEK5 binding to mutant human MEKK2 PB1 domain | bead flow cytometry, Alexa488-MEK5 binding to MEKK2 mutant | percent response, % at 10 µM | hit rate 0.35% among 290,000 | AID 1530; in the data active = percent response above about 24%, passing the limit was not always enough
CHT act confirm: confirmation of human choline transporter (CHT) activators; hit rate 91% among 2,500; activation, % at 10 µM; shares compounds with CHT PAM; CHT-expressing cells, membrane potential dye fluorescence (FDSS); % of choline EC20–EC90 response window; HEK293 expressing CHT LV-AA mutant; choline added at its EC20;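 active = primary screen active, with duplicate mean activation above negative control mean plus 3 SD, cut at about 11% in these data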
HEK293 MP dye: counter-screen for CHT activators: effect in parental HEK293 cells; AID 623908; ratio readout change at 10 µM, hits read low; shares compounds with CHT PAM; membrane potential dye fluorescence (FDSS); measured after EC20 choline addition; hit rate 62% among 2,500;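 active = duplicate-averaged ratio beyond 3 SD from buffer wells, up or down, though filed actives are nearly all decreases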
Hits are given with their value; . = inactive; / = no result given. An excerpt weighted towards active compounds, which were near 4.1% of everything screened.

SMILES	MEKK3 PB1 HTS	MEKK2 WT-MEK5	CHT PAM	CHT block	SUMO Mot1 rescue	MEKK2 mut-MEK5	CHT act confirm	HEK293 MP dye
CCN(Cc1ccccc1)S(=O)(=O)c1cc(C(=O)NCC2CCCCC2)ccc1OC	.	.	.	.	.	.	/	/
CCn1c(=O)n(-c2ccc(Cl)cc2)c(=O)c2c3c(sc21)COC(C)(C)C3	.	.	.	.	.	.	/	/
O=[N+]([O-])c1ccc(C2=CSC3=NCCN23)cc1	/	/	7.4	.	.	/	43	-61
COCCNc1cc(C)nc2c3c(C)cc(C)nc3nn12	.	.	.	.	.	.	55	-65
CC(C)c1ccccc1NC(=O)Cn1c(-c2ccccc2Cl)nc2ccccc21	.	.	.	.	.	.	21.6	.
CN(C)CCCNC(=O)/C(=C\c1ccc(-c2ccc(Br)cc2)o1)NC(=O)c1ccccc1	.	.	.	.	.	.	/	/
CCCCc1c(CCC)c(=N)c2ccccc2n1C	.	.	9.4	.	.	.	65	-26
COC(=O)c1ccccc1NC(=O)CN1CCN(C23CC4CC(CC(C4)C2)C3)CC1	.	.	6.87	.	.	.	30.3	.
Cc1cc2cc3c(=O)[nH]c(=O)[nH]c3nc2cc1C	.	.	.	.	.	.	/	/
CN1CCN(c2nc(C#N)cc(-c3ccccc3)n2)CC1	.	.	.	.	.	.	23.0	-22.5
Cc1cc(Cl)ccc1N(CC(=O)NCc1ccccc1)S(C)(=O)=O	.	.	.	.	.	.	/	/
Cc1ccc(NC(=O)CCc2ccc(C)o2)cc1	.	.	.	.	.	.	/	/
Cc1ccn2cc(-c3ccc(O)c(O)c3)nc2c1	.	.	.	.	.	.	36	-40
Cc1ccc(C(=O)Nc2ccc(Cl)cn2)cc1	.	.	.	.	.	.	/	/
COc1ccc2sc(N(CCCN(C)C)C(=O)c3ccc(C(=O)c4ccccc4)cc3)nc2c1	/	/	.	.	.	/	/	/
O=C(Nc1ccccc1-c1ccccc1)c1ccc(NC(=O)c2ccco2)cc1	.	.	.	.	/	.	/	/
CCCCn1c(N)c(N(CC(C)C)C(=O)CSCC(=O)Nc2ccc(OC)cc2)c(=O)[nH]c1=O	/	/	.	.	.	/	.	.
COc1ccc(-n2c(=S)[nH]c3cc(C(=O)N4CCN(c5ccccc5)CC4)ccc3c2=O)cc1	.	.	.	.	.	.	/	/
O=C(COc1ccc([N+](=O)[O-])cc1)N(Cc1ccccc1)Cc1ccccc1	.	.	.	.	.	.	24.1	.
N/C(CN1CCCC1=O)=N\OC(=O)c1ccc(Cl)cc1	.	.	.	.	.	.	/	/
Cc1cc(N2CCC(C)CC2)nc(NCc2ccccc2)n1	.	.	.	.	.	.	/	/
Cc1ccc(-c2nc3ncccn3c2Nc2ccc3c(c2)OCCO3)o1	.	.	.	.	.	.	/	/
CCOC(=O)NC(Nc1sc2c(c1C(=O)OC)CCN(C)C2)(C(F)(F)F)C(F)(F)F	.	.	7.6	.	.	.	.	-50
O=C(c1cc(F)ccc1F)C1CCCN(Cc2cccn2-c2ccccn2)C1 (configuration not stated)	.	.	13	.	.	.	42	.
Cc1ccc(N(C)S(=O)(=O)c2cc(-c3cnc(C4CC4)o3)ccc2C)cc1	.	.	.	.	.	.	/	/
SMILES	MEKK3 PB1 HTS	MEKK2 WT-MEK5	CHT PAM	CHT block	SUMO Mot1 rescue	MEKK2 mut-MEK5	CHT act confirm	HEK293 MP dye
Cc1ccccc1OCC(=O)OCC(=O)c1ccc[nH]1	/	/	/	/	.	/	/	/
CCN(CC)c1ccc(C=Nc2cc(C)cc(C)c2)c(O)c1	.	.	.	.	.	.	/	/
Cc1cc(C)n2nc(C(=O)N/N=C/c3ccco3)nc2n1	.	.	7	.	.	.	59	-60
CN1C(=O)[C@H]2[C@@H](/C=C/c3ccccc3)N3C(=O)CN(Cc4ccc(-c5ccccc5)cc4)C(=O)[C@@]3(Cc3ccccc3)[C@H]2C1=O	.	.	.	.	.	.	/	/
Cc1cc(-c2ccccc2)nc2[n+]1CCN2C	.	.	7.5	.	.	.	60.5	-58.7
Cc1nnc(C)c2c(C)n(Cc3ccc4c(c3)OCO4)c(C)c12	.	.	8.1	.	.	.	54	-45
COc1ccc(NC(=O)COC(=O)c2c3c(nc4ccccc24)CCCC3)cc1Cl	.	.	.	.	.	.	12.8	.
COC(=O)c1cc2c(ccn2-c2ccc(F)cc2)n1CC(C)C	.	.	.	.	.	.	24.2	.
CN1CCN(CC(=O)Nc2sc3c(c2C(=O)Nc2ccccc2)CCCC3)CC1	.	.	.	.	.	.	45	-31
O=C1C2CC=C(Cl)CC2C(=O)N1CCC[n+]1cccc2ccccc21 (configuration not stated)	.	.	.	.	.	.	50	-25
CC1CC(C)CN(C(=O)Cn2c(=O)oc3cc(S(=O)(=O)N4CCCC4)ccc32)C1 (configuration not stated)	.	.	.	.	.	.	/	/
CCN(C(=O)COC(=O)CCc1ccccc1OC)c1c(N)n(Cc2ccccc2)c(=O)[nH]c1=O	/	/	.	.	.	/	/	/
Cn1nnc2cc(C(=O)Nc3cccnc3)ccc21	.	.	6.69	.	.	.	51.7	-34
Cc1ccc(C)c(NC(=O)c2cc[n+](C)cc2)c1	.	.	.	.	.	.	/	/
CCN1CCN(CCCNC(=O)c2ccc3c(c2)NC(=O)c2ccccc2S3)CC1	.	.	.	.	.	.	/	/
COc1ccc(C(=O)CSc2nnc(CNC(=O)c3ccco3)n2C)cc1	.	.	6.59	.	.	.	69.4	-50.9
COc1cc2c(cc1OC)C(c1ccc(Cl)cc1)=NCC2	.	.	.	.	.	.	63	-79
Cc1ccc(CSc2nc3ccccc3c(=O)[nH]2)cc1	.	.	.	.	.	.	/	/
